tim23-1 inh = growth inhibitors of tim23-1 mutant yeast, primary screen, luminescence, uHTS. 330,000 tested, 1.3% active. S. cerevisiae tim23-1 growth, BacTiter-Glo luminescence, 24 h. inhibition, % at 20 µM;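 active = growth inhibition of the mutant yeast at or above 50%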;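 also: temperature-sensitive mutant grown at 25 °C; plate controls were DMSO-treated mutant yeast for no effect and medium wells lacking yeast for full effect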
tim10-1 inh = growth inhibitors of tim10-1 mutant yeast, primary screen, luminescence, uHTS. S. cerevisiae tim10-1 ts strain growth, BacTiter-Glo, 24 h. inhibition, % at 20 µM. 330,000 tested, 2.2% active;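 active = inhibition of at least 40%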;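 also: mutant grown at 25 °C; 0% = DMSO wells with yeast and 100% = wells holding no yeast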
NLRP3 yeast inh = NALP3 inflammasome inhibitors in reconstituted yeast, primary screen, luminescence, uHTS | inhibition, % at 10 µM | Yeast reconstituted NLRP3/ASC/caspase-1, beta-gal luminescence, 24 h | 330,000 tested, 0.39% active;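 active = inhibition of 50% or more; inactive = inhibition below 50%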;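 also: plate controls were induced DMSO wells for no effect and uninduced yeast grown without galactose for full effect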
NALP1 inh = NALP1 inflammasome inhibitors in reconstituted yeast, colorimetric, S. cerevisiae, triplicate retest; inhibition, % at 10 µM; 280,000 tested, 0.61% active; S. cerevisiae NALP1/ASC/caspase-1 growth, X-gal OD620, 72 h; in the data active = inhibition mostly above about 24%, no sharp cut-off; inactive = mostly below about 32%
V-ATPase pH = regulators of yeast V-ATPase proton pumping, primary screen, pHLuorin cytosolic pH fluorescence; S. cerevisiae; response, % at 10 µM; 350,000 tested, 0.37% active; AID 504577, 2011; in the data active = response mostly above about 7.3%, no sharp cut-off; inactive = mostly below about 5.4%; also: actives read high
TIM10 inh = growth inhibitors of isogenic TIM10 control yeast, primary screen, counter-screen for tim10-1 yeast inhibitor project, luminescence, uHTS | S. cerevisiae TIM10 strain growth, BacTiter-Glo luminescence, 24 h | inhibition, % at 10 µM | 330,000 tested, 1.4% active | AID 463195, 2010;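 active = inhibition of 40% or more at the single tested concentration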;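 also: wild-type TIM10 isogenic control strain grown at permissive 25 °C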
tim10-1 confirm = growth inhibitors of tim10-1 mutant yeast, confirmation, single concentration, luminescence, S. cerevisiae; shares compounds with tim10-1 inh; S. cerevisiae tim10-1 ts strain growth, BacTiter-Glo, 24 h; inhibition, % at 20 µM; 7,400 tested, 56% active; AID 463213, 2010;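 active = inhibition of yeast growth at or above a set limit in either of two repeat tests at 20 µM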;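 also: tim10-1 mutant grown at permissive 25 °C to find synthetic lethal compounds; 0% = DMSO yeast wells and 100% = medium wells without yeast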
Numbers without * were called inactive; / = no result shown. Hits are enriched below; roughly 4.2% of the tested compounds scored in any of these assays.

SMILES	tim23-1 inh	tim10-1 inh	NLRP3 yeast inh	NALP1 inh	V-ATPase pH	TIM10 inh	tim10-1 confirm
C[C@@H]1CCC2[C@](C)(CO)[C@@H](O)CC[C@]2(C)[C@@]12C[C@](CO)(CC(=O)O)CO2 (some centres not stated)	-2	-1	13	17	2	-6	/
CCOC(=O)c1ccc(NC(=S)Nc2ccc(C)cc2)cc1	19	6	23	-7	-1	3	/
N#C/C(=C\c1ccc(-c2ccc(Br)cc2)o1)C(=O)NCCc1c[nH]c2ccccc12	14	41*	19	22	3	37	21
COc1ccc(C2=CCN3CCCCC3C2)c(-c2ccc(OC)c(OC)c2)c1 (configuration not stated)	12	14	6	/	1	5	/
Cc1ccc(C(=O)NC(=S)Nc2ccccc2C(F)(F)F)cc1C	3	23	12	0	-2	-14	/
NNC(=O)c1cccc(COc2ccccc2Br)c1	43	41*	13	-10	7	39	16
Cc1cc(OCC(=O)C(C)(C)C)c2c(-c3ccccc3)cc(=O)oc2c1	27	11	34	16	-2	11	/
COc1ccc(-n2nc(C(=O)NCC(=O)NCCc3ccc(OC)c(OC)c3)c3ccccc3c2=O)cc1Cl	8	9	-3	16	-2	-12	/
CC(=O)c1ccc(N=c2scc(C)n2C(C)C)cc1	23	13	17	6	1	-5	/
CC(=O)n1cc([C@H]2C=C(C(=O)NCc3ccccc3)O[C@@H](OCCCCO)C2)c2ccccc21	16	13	4	-4	3	16	/
CCN1C(=O)c2ccc(C(=O)Nc3nccs3)cc2C1=O	7	-11	9	18	0	16	/
Cc1ccccc1CSCCNC(=O)CSCc1ccc([N+](=O)[O-])cc1	38	38	19	13	-3	22	/
Oc1cccc(Oc2ncc(C(F)(F)F)cc2Cl)c1	13	49*	1	-17	-1	24	40*
Cc1cc(C)cc(Nc2ncc3c(n2)CC(c2ccco2)CC3=O)c1 (configuration not stated)	37	45*	12	8	5	34	33*
Cc1cc(C)n(CC(O)Cn2c3ccc(Br)cc3c3cc(Br)ccc32)c(=O)n1 (configuration not stated)	46	56*	7	-6	5	23	52*
Cc1ccc(N2C(=O)N3[C@H]4c5ccccc5OC[C@@H]4[C@@H](c4ccccc4)[C@@]3(C)C2=O)cc1	24	49*	24	2	-4	7	19
CCOc1ccccc1CNC(=O)c1ccc(NC(=O)C2=CSCCO2)cc1	36	45*	12	10	3	9	6
Clc1ccccc1-c1nc(-c2ccncc2)no1	6	-7	-2	1	1	1	/
CCN(CC)c1ccc(N=Cc2cc(Br)ccc2O)cc1	49	24	14	-5	3	20	/
Cc1cc(C(=O)Nc2ccc(Nc3ccccc3)cc2)ccc1[N+](=O)[O-]	-2	-13	19	-1	-2	-4	/
O=C(Nc1ccccc1Br)C1CC(=O)N(c2ccc3c4c(cccc24)CC3)C1 (configuration not stated)	30	41*	15	10	3	32	33*
NC(=O)N/N=C/C=C/c1ccc(F)cc1	0	4	19	-1	0	-1	/
O=C(CN1C(=O)NC2(CCc3ccccc32)C1=O)Nc1ccc(Br)cc1F (configuration not stated)	0	-10	16	/	-4	-7	/
CCn1cc(C(=O)N[C@@H](C)C(=O)NCCCn2ccnc2)c(=O)c2cc3c(cc21)OCO3	4	-1	5	3	5	1	/
CC1CC(C)CN(C(=O)c2ccc3c(c2)OCCO3)C1 (configuration not stated)	14	7	9	/	2	9	/
SMILES	tim23-1 inh	tim10-1 inh	NLRP3 yeast inh	NALP1 inh	V-ATPase pH	TIM10 inh	tim10-1 confirm
Cc1nc2cc(C(F)(F)F)ccc2n1CCNc1nc(-c2ccc(F)cc2)cs1	15	46*	16	29	2	13	22
CC(C)COC(=O)N1C[C@H](O)C[C@H]1C(=O)Nc1ccc(Cl)cc1	-4	6	-2	-2	-3	-11	/
CN(c1ccccc1C(=O)Nc1ccc(CC#N)cc1)S(=O)(=O)c1ccccc1	39	23	2	15	0	16	/
CC(=O)c1c(C)[nH]c(C(=O)Nc2nc(-c3ccc(-c4ccccc4)cc3)cs2)c1C	21	45*	17	22	1	15	27
COc1ccccc1CN(Cc1nc2ccccc2c(=O)[nH]1)C(=O)Nc1ccccc1C	27	25	-4	7	-1	13	/
Cc1ccc(S(=O)(=O)NCC(=O)OCc2nnc(-c3ccccc3)o2)cc1	6	-1	2	-5	-1	2	/
O=C(NC1CCN(Cc2ccc(Cl)cc2Cl)CC1)c1ccccc1	9	-2	26	25	-1	19	/
Cc1cccn2c(=O)c3cc(C(=O)NC4CCCCC4)c(=N)n(Cc4ccccc4)c3nc12	8	3	5	13	4	5	/
COc1ccc(-n2c(C)cc(C(=O)COC(=O)Cn3cnc4ccccc43)c2C)cc1	35	53*	15	-3	2	28	28
O=C(CCc1ccc(O)c(O)c1)NNC(=S)Nc1ccc(Br)cc1Cl	-1	7	10	-11	4	-1	/
CC[n+]1ccccc1/C=C1\Sc2ccc(C)cc2N1C	24	41*	13	14	-3	6	12
O=C1CC(=C2c3ccccc3-c3ccccc32)C(=O)N1CCN1CCN(c2cccc(Cl)c2)CC1	10	41*	11	/	4	0	24
CC(C)(C)OC(=O)N1CCC(C(=O)Nc2ccc3c(c2)CCC3)CC1	37	23	26	/	6	13	/
O=C(CCNc1ccc(Cc2ccncc2)cc1)c1cccc([N+](=O)[O-])c1	23	43*	-17	4	3	31	34*
C/C(=N\Nc1cccc(C(F)(F)F)c1)c1ccc(O)cc1	16	45*	-8	13	-1	9	-10
CCO[C@H]1OC(C(=O)NCc2ccccc2)=C[C@@H](c2cn(C(C)=O)c3ccccc23)[C@@H]1CCCO	11	14	-3	-2	-6	6	/
COc1cccc(/C=C2\N=C(C3CCCCC3)OC2=O)c1OC	31	47*	9	-1	-2	35	33*
O=C(O)/C=C\C(=O)Nc1cccc(C(=O)Nc2cccc(O)c2)c1	2	2	-3	-6	6	1	/

Screens (PubChem)
